# Measured values published in PubChem BioAssay AID1159580 (chemical genetic matrix, 2015).
# Hit rate of the full screen: of about 5,500 compounds, about 2,000 (36%) were called active. Not shown: some 18% with an inconclusive outcome. The list shows a part of the results. Values without a mark were called inactive. Cut-off read from the data, not from the text of the source: active = normalized growth mostly below about 0.91 (no sharp cut-off); inconclusive = no clear call, values can overlap the other calls; inactive = mostly above about 0.92.
# Assay: chemical genetic growth profiling, strain panel (AID 1159580);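 note: tested at 20 µM; growth read once vehicle control cultures reached saturation at 30 °C; 1 = growth at the plate median or of vehicle wells; lower values mean less growth of the strain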
# Details: growth OD
# [1] = S. cerevisiae deletion strains, locus YDL101C, strain DUN1, active compounds read low
# [2] = S. cerevisiae deletion strains, locus YHR030C, strain SLT2, active compounds read low
# [3] = S. cerevisiae deletion strains, locus YAL013W, strain DEP1, active compounds read low
# [4] = S. cerevisiae deletion strains, locus YBR229C, strain ROT2, active compounds read low
# [5] = S. cerevisiae deletion strains, locus YDR150W, strain NUM1, active compounds read low
# [6] = S. cerevisiae deletion strains, locus YEL061C, strain CIN8, active compounds read low
# [7] = S. cerevisiae deletion strains, locus YGR078C, strain PAC10, active compounds read low
# [8] = S. cerevisiae deletion strains, locus YHR087W, strain rtc3, active compounds read low
# [9] = S. cerevisiae deletion strains, locus YJR043C, strain POL32, active compounds read low
# [10] = S. cerevisiae deletion strains, locus YJR075W, strain HOC1, active compounds read low
# [11] = S. cerevisiae deletion strains, locus YLR039C, strain RIC1, active compounds read low
# [12] = S. cerevisiae deletion strains, locus YLR058C, strain SHM2 (second series), active compounds read low
# [13] = S. cerevisiae deletion strains, locus YLR085C, strain ARP6, active compounds read low
# [14] = S. cerevisiae deletion strains, locus YLR262C, strain YPT6, active compounds read low
# [15] = S. cerevisiae deletion strains, locus YML094W, strain GIM5, active compounds read low
# [16] = S. cerevisiae deletion strains, locus YMR219W, strain ESC1, active compounds read low
# [17] = S. cerevisiae deletion strains, locus YNL128W, strain TEP1, active compounds read low
# [18] = S. cerevisiae deletion strains, locus YNL153C, strain GIM3, active compounds read low
# [19] = S. cerevisiae deletion strains, locus YNL298W, strain CLA4 (second series), active compounds read low
# [20] = S. cerevisiae deletion strains, locus YNL322C, strain KRE1, active compounds read low
# [21] = S. cerevisiae deletion strains, locus YNR030W, strain Alg12, active compounds read low
# [22] = S. cerevisiae deletion strains, locus YPL055C, strain LGE1, active compounds read low
# [23] = S. cerevisiae deletion strains, locus YPL241C, strain CIN2, active compounds read low
# [24] = S. cerevisiae deletion strains, locus YPR135W, strain CTF4, active compounds read low
compound,measurement,setting,value
O=C(CSCc1csc2ccccc12)Nc1ccc(F)c(Cl)c1,normalized growth,"S. cerevisiae deletion strains, locus YAR019C, strain CDC15, active compounds read low",0.978
same,normalized growth,"S. cerevisiae deletion strains, locus YBL105C, strain PKC1, active compounds read low",0.977
same,normalized growth,"S. cerevisiae deletion strains, locus YBR135W, strain CKS1, active compounds read low",0.973
same,normalized growth,"S. cerevisiae deletion strains, locus YBR136W, strain MEC1, active compounds read low",0.981
same,normalized growth,"S. cerevisiae deletion strains, locus YBR160W, strain CDC28, active compounds read low",0.974
same,normalized growth,"S. cerevisiae deletion strains, locus YDL017W, strain CDC7, active compounds read low",0.98
same,normalized growth,"S. cerevisiae deletion strains, locus YDL028C, strain MPS1, active compounds read low",0.982
same,normalized growth,[1],0.999
same,normalized growth,"S. cerevisiae deletion strains, locus YDL108W, strain KIN28, active compounds read low",0.973
same,normalized growth,"S. cerevisiae deletion strains, locus YDL132W, strain cdc53, active compounds read low",0.982
same,normalized growth,"S. cerevisiae deletion strains, locus YDL214C, strain PRR2, active compounds read low",0.885
same,normalized growth,"S. cerevisiae deletion strains, locus YDR052C, strain DBF4, active compounds read low",0.99
same,normalized growth,"S. cerevisiae deletion strains, locus YDR054C, strain cdc34, active compounds read low",0.97
same,normalized growth,"S. cerevisiae deletion strains, locus YDR226W, strain ADK1, active compounds read low",0.986
same,normalized growth,"S. cerevisiae deletion strains, locus YDR477W, strain SNF1, active compounds read low",0.909
same,normalized growth,"S. cerevisiae deletion strains, locus YER123W, strain YCK3, active compounds read low",0.884
same,normalized growth,"S. cerevisiae deletion strains, locus YER133W, strain GLC7, active compounds read low",0.921
same,normalized growth,"S. cerevisiae deletion strains, locus YFL009W, strain cdc4, active compounds read low",0.978
same,normalized growth,"S. cerevisiae deletion strains, locus YFL029C, strain CAK1, active compounds read low",0.975
same,normalized growth,"S. cerevisiae deletion strains, locus YFR003C, strain YPI1, active compounds read low",0.978
same,normalized growth,"S. cerevisiae deletion strains, locus YFR019W, strain FAB1, active compounds read low",0.93
same,normalized growth,"S. cerevisiae deletion strains, locus YFR028C, strain CDC14, active compounds read low",0.975
same,normalized growth,"S. cerevisiae deletion strains, locus YGR040W, strain KSS1, active compounds read low",0.917
same,normalized growth,"S. cerevisiae deletion strains, locus YGR052W, strain FMP48, active compounds read low",0.925
same,normalized growth,"S. cerevisiae deletion strains, locus YGR092W, strain DBF2, active compounds read low",0.878
same,normalized growth,[2],0.821 (active)
same,normalized growth,"S. cerevisiae deletion strains, locus YHR079C, strain IRE1, active compounds read low",0.858
same,normalized growth,"S. cerevisiae deletion strains, locus YHR082C, strain KSP1, active compounds read low",0.896
same,normalized growth,"S. cerevisiae deletion strains, locus YHR205W, strain SCH9, active compounds read low",0.845
same,normalized growth,"S. cerevisiae deletion strains, locus YIL147C, strain SLN1, active compounds read low",0.984
same,normalized growth,"S. cerevisiae deletion strains, locus YJL095W, strain BCK1, active compounds read low",0.877
same,normalized growth,"S. cerevisiae deletion strains, locus YJL128C, strain PBS2, active compounds read low",0.946
same,normalized growth,"S. cerevisiae deletion strains, locus YJL157C, strain FAR1, active compounds read low",0.875
same,normalized growth,"S. cerevisiae deletion strains, locus YJR016C, strain ILV3, active compounds read low",0.972
same,normalized growth,"S. cerevisiae deletion strains, locus YJR066W, strain TOR1 (second series), active compounds read low",0.893
same,normalized growth,"S. cerevisiae deletion strains, locus YJR066W, strain TOR1, active compounds read low",0.889
same,normalized growth,"S. cerevisiae deletion strains, locus YKL048C, strain ELM1, active compounds read low",0.952
same,normalized growth,"S. cerevisiae deletion strains, locus YKL067W, strain YNK1, active compounds read low",0.897
same,normalized growth,"S. cerevisiae deletion strains, locus YKL101W, strain HSL1, active compounds read low",0.89
same,normalized growth,"S. cerevisiae deletion strains, locus YKL193C, strain SDS22, active compounds read low",0.977
same,normalized growth,"S. cerevisiae deletion strains, locus YKL203C, strain TOR2, active compounds read low",0.96
same,normalized growth,"S. cerevisiae deletion strains, locus YLR113W, strain HOG1, active compounds read low",0.68 (active)
same,normalized growth,"S. cerevisiae deletion strains, locus YLR133W, strain CKI1, active compounds read low",0.899
same,normalized growth,"S. cerevisiae deletion strains, locus YLR403W, strain SFP1, active compounds read low",0.889
same,normalized growth,"S. cerevisiae deletion strains, locus YML070W, strain DAK1, active compounds read low",0.849
same,normalized growth,"S. cerevisiae deletion strains, locus YMR001C, strain CDC5, active compounds read low",0.977
same,normalized growth,"S. cerevisiae deletion strains, locus YMR205C, strain PFK2 (second series), active compounds read low",0.904
same,normalized growth,"S. cerevisiae deletion strains, locus YMR277W, strain FCP1, active compounds read low",0.978
same,normalized growth,"S. cerevisiae deletion strains, locus YNL006W, strain LST8, active compounds read low",0.978
same,normalized growth,"S. cerevisiae deletion strains, locus YNL020C, strain ARK1, active compounds read low",0.887
same,normalized growth,"S. cerevisiae deletion strains, locus YNL161W, strain CBK1, active compounds read low",0.977
same,normalized growth,"S. cerevisiae deletion strains, locus YNL183C, strain NPR1, active compounds read low",0.879
same,normalized growth,"S. cerevisiae deletion strains, locus YNL207W, strain RIO2, active compounds read low",0.974
same,normalized growth,"S. cerevisiae deletion strains, locus YNL222W, strain SSU72, active compounds read low",0.966
same,normalized growth,"S. cerevisiae deletion strains, locus YNL307C, strain MCK1 (second series), active compounds read low",0.877
same,normalized growth,"S. cerevisiae deletion strains, locus YOL078W, strain AVO1, active compounds read low",0.979
same,normalized growth,"S. cerevisiae deletion strains, locus YOL136C, strain PFK27, active compounds read low",0.843
same,normalized growth,"S. cerevisiae deletion strains, locus YOR061W, strain CKA2, active compounds read low",0.895
same,normalized growth,"S. cerevisiae deletion strains, locus YOR119C, strain RIO1, active compounds read low",0.965
same,normalized growth,"S. cerevisiae deletion strains, locus YOR231W, strain MKK1, active compounds read low",0.814
same,normalized growth,"S. cerevisiae deletion strains, locus YOR329C, strain SCD5, active compounds read low",0.982
same,normalized growth,"S. cerevisiae deletion strains, locus YPL031C, strain PHO85, active compounds read low",0.906
same,normalized growth,"S. cerevisiae deletion strains, locus YPL153C, strain RAD53, active compounds read low",0.897
same,normalized growth,"S. cerevisiae deletion strains, locus YPL204W, strain HRR25, active compounds read low",0.907
same,normalized growth,"S. cerevisiae deletion strains, locus YPL209C, strain IPL1, active compounds read low",0.973
same,normalized growth,"S. cerevisiae deletion strains, locus YPL256C, strain CLN2, active compounds read low",0.754 (active)
same,normalized growth,"S. cerevisiae deletion strains, locus YPR025C, strain CCL1, active compounds read low",0.975
same,normalized growth,"S. cerevisiae deletion strains, locus YPR106W, strain ISR1, active compounds read low",0.961
same,normalized growth,"S. cerevisiae deletion strains, locus YPR111W, strain DBF20, active compounds read low",0.952
same,normalized growth,"S. cerevisiae deletion strains, strain NNK1, active compounds read low",0.956
same,normalized growth,"S. cerevisiae deletion strains, strain TSCII, active compounds read low",0.977
O=C(CSCc1c(F)cccc1Cl)NC1Cc2ccccc2C1,normalized growth,[3],0.984
same,normalized growth,[4],0.973
same,normalized growth,[1],0.995
same,normalized growth,[5],0.959
same,normalized growth,[6],0.949
same,normalized growth,[7],0.978
same,normalized growth,[2],0.776
same,normalized growth,[8],0.962
same,normalized growth,[9],0.991
same,normalized growth,[10],0.944
same,normalized growth,[11],0.925
same,normalized growth,[12],0.973
same,normalized growth,[13],0.906
same,normalized growth,[14],0.964
same,normalized growth,[15],0.956
same,normalized growth,[16],0.97
same,normalized growth,"S. cerevisiae deletion strains, locus YMR263W, strain SAP30, active compounds read low",0.991
same,normalized growth,"S. cerevisiae deletion strains, locus YMR307W, strain GAS1, active compounds read low",0.628 (active)
same,normalized growth,[17],0.988
same,normalized growth,[18],0.977
same,normalized growth,[19],0.944
same,normalized growth,[20],0.973
same,normalized growth,[21],0.943
same,normalized growth,[22],0.944
same,normalized growth,[23],0.938
same,normalized growth,[24],0.76
O=C(CSCc1c(F)cccc1Cl)Nc1ccc(F)c(Cl)c1,normalized growth,[3],0.883 (active)
same,normalized growth,[4],0.834 (active)
same,normalized growth,"S. cerevisiae deletion strains, locus YCL061C, strain MRC1, active compounds read low",0.869 (active)
same,normalized growth,[1],0.956
same,normalized growth,[5],0.83
same,normalized growth,[6],0.881 (active)
same,normalized growth,[7],0.872 (active)
same,normalized growth,"S. cerevisiae deletion strains, locus YGR229C, strain SMI1, active compounds read low",0.913 (active)
same,normalized growth,[2],0.194 (active)
same,normalized growth,[8],0.811 (active)
same,normalized growth,"S. cerevisiae deletion strains, locus YJL187C, strain SWE1, active compounds read low",0.875 (active)
same,normalized growth,[9],0.909 (active)
same,normalized growth,[10],0.794 (active)
same,normalized growth,"S. cerevisiae deletion strains, locus YKL190W, strain CNB1, active compounds read low",0.802 (active)
same,normalized growth,[11],0.607 (active)
same,normalized growth,[12],0.908 (active)
same,normalized growth,[13],0.561 (active)
same,normalized growth,[14],0.595 (active)
same,normalized growth,[15],0.826 (active)
same,normalized growth,[16],0.891 (active)
same,normalized growth,[17],0.928
same,normalized growth,[18],0.935
same,normalized growth,[19],0.773 (active)
same,normalized growth,[20],0.946
same,normalized growth,[21],0.752 (active)
same,normalized growth,"S. cerevisiae deletion strains, locus YOL006C, strain TOP1, active compounds read low",0.953
same,normalized growth,[22],0.75 (active)
same,normalized growth,[23],0.781 (active)
same,normalized growth,[24],0.441 (active)
same,normalized growth,"S. cerevisiae strains, strain wild type, active compounds read low",0.87 (active)
